Records with an inconclusive call do not appear. The source made the active and inactive calls. Unless noted, calls come from the whole dose curve.
Experiments:
[1] = Nuclear factor erythroid 2-related factor 2/antioxidant responsive element (Nrf2/ARE) small molecule agonists: qHTS cell viability counter screen in human keratinocytes (AID 1919968; active = well fitted curve in the direction sought with a large enough effect in the repeat runs; an effect the other way counts as inactive or inconclusive; note: nearly all actives have a fitted effect of over 55% in size; note: potency is the fitted concentration of half-maximal effect)
In short: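 Stably transfected HaCaT (KeratinoSens), 1,500/well. Test agents in DMSO were applied for 23 h, 37 C/5% CO2. CellTiter-Fluor was incubated 1 h before the fluorescence read.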

[2] = Nuclear factor erythroid 2-related factor 2/antioxidant responsive element (Nrf2/ARE) small molecule agonists: luciferase reporter gene qHTS assay in human keratinocytes (AID 1919969); note: nearly all actives have a fitted effect of over 35% in size; note: potency is the fitted concentration of half-maximal effect
[3] = molecular target: Gonadotropin-releasing hormone receptor (Homo sapiens) (UniProt P30968); assay: Human gonadotropin-releasing hormone receptor (GnRHR) small molecule agonists, calcium flux assay in GnRHR-HEK293 cells (AID 1920063); note: nearly all actives have a fitted effect of over 35% in size
In short: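 Stable human GnRHR HEK293 line. 18 h plating, then calcium dye for 1 h at 37 C. Agonist-mode compound addition from DMSO stocks; fluorescence monitored 3 min.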

[4] = molecular target: KiSS-1 receptor (Homo sapiens) (UniProt Q969F8); assay: Human kisspeptin (KISS1R) small molecule agonists, calcium flux assay in KISS1R-HEK293 cells (AID 1920064; active = well fitted curve in the direction sought with a large enough effect in the repeat runs; an effect the other way counts as inactive or inconclusive)
In short: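 After overnight (18 h) culture at 37 C/5% CO2, human KISS1R-HEK293 cells received calcium dye for 1 h, then test compound; emission at 540 nm (excitation 480 nm) was tracked for 3 min.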

[5] = G protein-coupled receptor (GPCR) small molecule agonists, calcium flux assay: HEK293 wild type cell line counter screen (AID 1920065)
In short: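 Following 18 h incubation at 37 C/5% CO2, plates got calcium dye for 1 h; compounds, ATP or DMSO were then pinned in and fluorescence followed kinetically (480/540 nm).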

[6] = p53 small molecule agonists, cell-based qHTS assay with human liver microsomes (AID 1963577);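 note: p53 response element beta-lactamase reporter cells with liver microsomes plus NADPH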
In short: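 HLM-supplemented p53RE-bla reporter assay: 16 h compound exposure at 37 C, microsomes and NADPH each 0.5 mg/mL final, read by fluorescence intensity.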

[7] = p53 small molecule agonists, cell-based qHTS assay with rat liver microsomes (AID 1963578)
In short: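 Quantitative HTS of the Tox21 10K library: p53RE-bla cells, rat liver microsomes plus NADPH at 0.5 mg/mL final each, 16 h at 37 C, beta-lactamase fluorescence detection.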

[8] = p53 small molecule agonists, cell-based qHTS assay with human liver microsomes: qHTS cell viability counter screen (AID 1963579); note: nearly all actives have a fitted effect of over 45% in size
In short: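 Viability of p53RE-bla cells is measured as CellTiter-Glo luminescence following a 16 h, 37 C incubation with compound, liver microsomes from human donors and NADPH.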

[9] = p53 small molecule agonists, cell-based qHTS assay with rat liver microsomes: qHTS cell viability counter screen (AID 1963580); note: nearly all actives have a fitted effect of over 45% in size; note: potency is the fitted concentration of half-maximal effect
In short: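 Rat liver microsome (0.5 mg/mL final) and NADPH (0.5 mg/mL final) co-incubation with compounds for 16 h at 37 C on HCT-116 p53RE-bla cells; cytotoxicity taken from intracellular ATP luminescence.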

[10] = p53 small molecule agonists, cell-based qHTS assay: qHTS cell viability counter screen (AID 1963581); note: nearly all actives have a fitted effect of over 45% in size
In short: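 qHTS counter screen: 16 h compound exposure at 37 C of p53RE-bla HCT-116 cells (4,000 per well, seeded 5 h prior), cell viability by ATP luminescence.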

[11] = p53 small molecule agonists, cell-based qHTS assay (AID 1963582; active = well fitted activation curve with a large enough effect in the signal ratio in the repeat runs, not every such curve was filed as active; the % refers to the signal ratio; note: potency is the fitted concentration of half-maximal effect)
In short: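 Measured: fluorescence from cleaved LiveBLAzer substrate. System: p53RE-bla cells, 16 h compound treatment at 37 C, 2 h substrate step at room temperature.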

[12] = molecular target: Muscarinic acetylcholine receptor M1 (Homo sapiens) (UniProt P11229); assay: Cholinergic receptor muscarinic 1 (CHRM1) small molecule antagonists, cell-based qHTS assay (AID 1963588); note: nearly all actives have a fitted effect of over 40% in size
In short: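 Compounds were tested at 15 concentrations in three independent runs. Dye-loaded CHRM1-CHO cells were exposed 5 min at room temperature before stimulation by acetylcholine added at 50nM. Intracellular calcium was read kinetically on FDSS for 3 min.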

[13] = cAMP Responsive Elements (CRE) small molecule agonists, cell-based qHTS assay (AID 1963590)
In short: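 Test agents in DMSO were incubated 3 h at 37 C/5% CO2 with CRE-bla HEK 293T cells seeded 18 h earlier; LiveBLAzer B/G FRET substrate was added and read after 2 h at room temperature.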

[14] = cAMP Responsive Elements (CRE) small molecule antagonists, cell-based qHTS assay (AID 1963591; active = well fitted inhibition curve with a large enough effect in the signal ratio in the repeat runs, not every such curve was filed as active; the % refers to the signal ratio)
In short: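 Reporter line CRE-bla HEK 293T in dialyzed-FBS DMEM; cells preincubated 18 h, treated 3 h with compound plus NKH477 (0.25 uM final); LiveBLAzer FRET, 2 h RT.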

[15] = molecular target: Beta-2 adrenergic receptor (Homo sapiens) (UniProt P07550); assay: Adrenergic beta2 receptor (ADRB2) small molecule antagonists, cell-based qHTS assay (AID 1963592); note: series mostly up to about 92 µM; nearly all actives have a fitted effect of over 50% in size
In short: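 Assay format: CHO-ADRB2 cells, 18-20hr seeding at 37C/5% CO2, then compound plus 1nM isoproterenol agonist mix for 0.5hr RT. Homogeneous time-resolved fluorescence cAMP detection after 1hr, expressed as 665/615 nm ratio.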

[16] = molecular target: D(2) dopamine receptor (Homo sapiens) (UniProt P14416); assay: Dopamine D2 receptor (DRD2) small molecule agonists, cell-based qHTS assay (AID 1963594); note: nearly all actives have a fitted effect of over 35% in size
In short: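 cAMP accumulation in DRD2-HEK293 cells measured by HTRF after 1 h detection; compounds added 10 min before NKH477 (200nM […]) forskolin-analogue stimulation, 30 min at room temperature, with Ro20-1724 present at 0.1 mM final.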

[17] = molecular target: D(2) dopamine receptor (Homo sapiens) (UniProt P14416); assay: Dopamine D2 receptor (DRD2) small molecule antagonists, cell-based qHTS assay (AID 1963595; active = well fitted inhibition curve with a large enough effect in the signal ratio in the repeat runs, with a control signal flat; the % refers to the signal ratio)
In short: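 Antagonism was scored as restored cAMP in HEK293-DRD2 cells. These cells were stimulated with 200 nM NKH477 and 12 nM quinpirole for 30 min at room temperature, in the presence of 0.1 mM Ro20-1724.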

[18] = molecular target: Muscarinic acetylcholine receptor M1 (Homo sapiens) (UniProt P11229); assay: Cholinergic receptor muscarinic 1 (CHRM1) small molecule agonists, cell-based qHTS assay (AID 1963589); note: nearly all actives have a fitted effect of over 35% in size
In short: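 Kinetic fluorescence (1 s intervals) of calcium-sensitive dye in human M1 CHO cells after compound addition; cells pre-incubated 18 h at 37 C/5% CO2 and dye-loaded 1 h.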

[19] = molecular target: 5-hydroxytryptamine receptor 2A (Homo sapiens) (UniProt P28223); assay: 5-hydroxytryptamine receptor 2A (HTR2A) small molecule agonists, cell-based qHTS assay (AID 1963587); note: nearly all actives have a fitted effect of over 30% in size
In short: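 Kinetic calcium-flux fluorescence (2 min, 1 sec intervals) after compound addition in agonist mode. HTR2A-CHO cells were cultured 18 h, then dye-loaded 1 h at 37 C.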

[20] = molecular target: Beta-2 adrenergic receptor (Homo sapiens) (UniProt P07550); assay: Adrenergic beta2 receptor (ADRB2) small molecule agonists, cell-based qHTS assay (AID 1963593);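 note: CHO cells stably overexpressing human ADRB2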
In short: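 CHO cells stably over-expressing ADRB2 were plated overnight at 37C, then dosed with compounds plus a stimulation mix containing 100uM IBMX and 25uM Ro-20-1724 for 0.5hr at room temperature. cAMP was measured by HTRF competition, 1hr.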

Measured: Potency

Sequence of Beta-2 adrenergic receptor (Homo sapiens) (P07550 whole entry, looked up): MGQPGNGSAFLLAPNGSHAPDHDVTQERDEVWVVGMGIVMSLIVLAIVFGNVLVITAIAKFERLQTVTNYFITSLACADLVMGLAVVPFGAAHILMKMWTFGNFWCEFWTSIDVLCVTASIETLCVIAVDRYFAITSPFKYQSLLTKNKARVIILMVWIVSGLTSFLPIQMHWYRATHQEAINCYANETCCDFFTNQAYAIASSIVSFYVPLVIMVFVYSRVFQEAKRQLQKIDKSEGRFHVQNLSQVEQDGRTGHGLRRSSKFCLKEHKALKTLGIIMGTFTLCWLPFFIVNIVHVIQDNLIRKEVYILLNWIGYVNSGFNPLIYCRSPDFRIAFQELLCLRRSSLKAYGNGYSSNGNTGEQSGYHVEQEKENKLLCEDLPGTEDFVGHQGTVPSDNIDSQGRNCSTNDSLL
Sequence of KiSS-1 receptor (Homo sapiens) (Q969F8 whole entry, looked up): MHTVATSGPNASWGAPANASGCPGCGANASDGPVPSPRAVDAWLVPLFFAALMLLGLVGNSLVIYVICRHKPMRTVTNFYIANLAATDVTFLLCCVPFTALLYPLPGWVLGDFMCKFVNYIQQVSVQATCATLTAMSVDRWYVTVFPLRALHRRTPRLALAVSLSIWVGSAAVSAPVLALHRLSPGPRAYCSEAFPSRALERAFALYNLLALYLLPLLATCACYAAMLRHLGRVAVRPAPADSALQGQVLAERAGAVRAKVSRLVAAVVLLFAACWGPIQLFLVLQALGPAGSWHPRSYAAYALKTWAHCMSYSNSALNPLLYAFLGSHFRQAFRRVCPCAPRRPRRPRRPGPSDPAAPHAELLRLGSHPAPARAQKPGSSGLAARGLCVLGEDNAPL
Sequence of D(2) dopamine receptor (Homo sapiens) (P14416 whole entry, looked up): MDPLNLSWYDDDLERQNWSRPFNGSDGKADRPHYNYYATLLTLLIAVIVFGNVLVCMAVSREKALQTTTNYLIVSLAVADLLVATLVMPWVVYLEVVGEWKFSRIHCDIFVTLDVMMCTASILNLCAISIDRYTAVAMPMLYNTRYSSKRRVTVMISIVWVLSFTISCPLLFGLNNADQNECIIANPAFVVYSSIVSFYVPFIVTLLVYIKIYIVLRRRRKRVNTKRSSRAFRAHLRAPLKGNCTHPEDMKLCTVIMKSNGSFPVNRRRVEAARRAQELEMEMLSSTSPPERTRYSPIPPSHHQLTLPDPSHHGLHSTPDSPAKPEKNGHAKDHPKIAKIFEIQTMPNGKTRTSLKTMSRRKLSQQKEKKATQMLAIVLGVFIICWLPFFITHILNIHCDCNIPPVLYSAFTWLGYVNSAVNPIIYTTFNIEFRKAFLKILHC
Sequence of Muscarinic acetylcholine receptor M1 (Homo sapiens) (P11229 whole entry, looked up): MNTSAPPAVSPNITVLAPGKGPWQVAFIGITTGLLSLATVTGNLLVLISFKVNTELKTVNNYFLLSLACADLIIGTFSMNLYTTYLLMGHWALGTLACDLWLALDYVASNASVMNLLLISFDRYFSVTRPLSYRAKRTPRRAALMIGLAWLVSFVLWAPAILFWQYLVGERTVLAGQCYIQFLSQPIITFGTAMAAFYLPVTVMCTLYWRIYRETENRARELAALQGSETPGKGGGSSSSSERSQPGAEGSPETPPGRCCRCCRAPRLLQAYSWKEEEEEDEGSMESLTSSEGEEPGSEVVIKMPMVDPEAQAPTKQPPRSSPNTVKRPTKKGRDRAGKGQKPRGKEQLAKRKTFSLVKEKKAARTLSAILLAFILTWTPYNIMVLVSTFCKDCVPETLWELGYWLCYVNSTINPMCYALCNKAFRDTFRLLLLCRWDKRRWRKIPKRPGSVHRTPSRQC
Sequence of Gonadotropin-releasing hormone receptor (Homo sapiens) (P30968 whole entry, looked up): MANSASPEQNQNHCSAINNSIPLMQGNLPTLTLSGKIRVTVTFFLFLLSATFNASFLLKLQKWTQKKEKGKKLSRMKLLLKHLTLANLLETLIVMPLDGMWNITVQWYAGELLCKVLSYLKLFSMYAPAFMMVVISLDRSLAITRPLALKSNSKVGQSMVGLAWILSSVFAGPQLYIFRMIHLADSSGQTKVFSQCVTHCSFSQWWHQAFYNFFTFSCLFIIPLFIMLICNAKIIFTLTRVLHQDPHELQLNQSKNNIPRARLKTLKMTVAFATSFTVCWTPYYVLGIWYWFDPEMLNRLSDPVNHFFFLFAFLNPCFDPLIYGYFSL
Sequence of 5-hydroxytryptamine receptor 2A (Homo sapiens) (P28223 whole entry, looked up): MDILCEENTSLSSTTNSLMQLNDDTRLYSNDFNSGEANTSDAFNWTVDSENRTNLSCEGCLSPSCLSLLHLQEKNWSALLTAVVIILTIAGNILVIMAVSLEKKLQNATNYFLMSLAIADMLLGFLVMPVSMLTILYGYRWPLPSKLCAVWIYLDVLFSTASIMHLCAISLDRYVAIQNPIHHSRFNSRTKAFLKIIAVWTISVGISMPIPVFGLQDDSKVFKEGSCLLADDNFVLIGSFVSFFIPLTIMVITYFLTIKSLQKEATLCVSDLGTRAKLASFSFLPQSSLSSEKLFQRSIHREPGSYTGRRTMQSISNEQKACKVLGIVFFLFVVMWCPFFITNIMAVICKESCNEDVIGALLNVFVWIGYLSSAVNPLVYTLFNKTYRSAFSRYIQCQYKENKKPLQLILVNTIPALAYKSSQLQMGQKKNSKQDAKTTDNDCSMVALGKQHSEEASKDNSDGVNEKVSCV

C[C@H](O)C(=O)Nc1c(I)c(C(=O)NC(CO)CO)c(I)c(C(=O)NC(CO)CO)c1I
inactive: [1] | [2] | [3] | [4] | [5] | [6] | [7] | [8] | [9] | [10] | [11] | [12] | [13] | [14] | [15] | [16] | [17]

CCC(=O)Nc1ccc(O)cc1
inactive: [1] | [2] | [3] | [4] | [5] | [6] | [7] | [8] | [9] | [10] | [11] | [12] | [18] | [13] | [14] | [15] | [16] | [17]

O=C(c1ccco1)N1CCNCC1
inactive: [1] | [2] | [3] | [4] | [5] | [6] | [7] | [8] | [9] | [10] | [11] | [19] | [12] | [18] | [13] | [14] | [15] | [20] | [16]

CC(C(=O)O)c1ccc(/C=C2\CCCCC2=O)cc1 (configuration not stated)
active: [2] 23.7 µM
inactive: [1] | [3] | [4] | [5] | [6] | [7] | [8] | [9] | [10] | [11] | [19] | [15] | [16] | [17]

NNc1nnc(NN)c2ccccc12
inactive: [1] | [2] | [3] | [4] | [5] | [6] | [7] | [8] | [9] | [10] | [11] | [19] | [12] | [18] | [13] | [14] | [15] | [20] | [16] | [17]

COc1cccc(-c2ccc(/C=C\CN3CCCCCC3)cc2Cl)c1
active: [1] 38.4 µM | [9] 40.6 µM
inactive: [2] | [3] | [4] | [5] | [6] | [7] | [8] | [10] | [11] | [18] | [15] | [20]

CC(C)(C)CC(=O)OCC(=O)[C@@]1(O)CC[C@H]2[C@@H]3CCC4=CC(=O)C=C[C@]4(C)[C@H]3[C@@H](O)C[C@@]21C
inactive: [1] | [2] | [3] | [4] | [5] | [6] | [7] | [8] | [9] | [10] | [11] | [19] | [12] | [18] | [13] | [14] | [15] | [17]

CCc1cccc(CC)c1NC(=O)CN(CC(=O)O)CC(=O)O
inactive: [1] | [2] | [3] | [4] | [5] | [6] | [7] | [8] | [9] | [10] | [11] | [19] | [12] | [18] | [13] | [14] | [15] | [16] | [17]

CC(CN1CC(=O)NC(=O)C1)N1CC(=O)NC(=O)C1 (configuration not stated)
inactive: [1] | [2] | [3] | [4] | [5] | [6] | [7] | [8] | [9] | [10] | [19] | [12] | [18] | [13] | [14] | [15] | [20] | [17]
active: [11] 19.9 µM

CCOC(=O)c1ccc(I)cc1
inactive: [1] | [2] | [3] | [4] | [5] | [6] | [7] | [8] | [9] | [10] | [11] | [19] | [12] | [18] | [13] | [14] | [15] | [16] | [17]

O[C@@H]1CO[C@H]2[C@@H]1OC[C@@H]2O
inactive: [1] | [2] | [3] | [4] | [5] | [6] | [7] | [8] | [9] | [10] | [11] | [19] | [12] | [18] | [13] | [14] | [15] | [20] | [16] | [17]

CC(=O)[C@H]1CC[C@H]2[C@@H]3C[C@H](C)C4=CC(=O)CC[C@]4(C)[C@H]3[C@@H](O)C[C@]12C
inactive: [1] | [2] | [3] | [4] | [5] | [6] | [7] | [8] | [9] | [10] | [11] | [19] | [12] | [18] | [13] | [15] | [20] | [17]

O=C1c2ccccc2C(=O)c2cc(O)ccc21
inactive: [1] | [2] | [3] | [4] | [5] | [6] | [7] | [8] | [9] | [10] | [11] | [19] | [12] | [18] | [14] | [15] | [20] | [16] | [17]

CCOC(=O)[C@H](O)[C@@H](O)C(=O)OCC
inactive: [1] | [2] | [3] | [4] | [5] | [6] | [7] | [8] | [9] | [10] | [11] | [19] | [12] | [18] | [13] | [15] | [20] | [16] | [17]

COC(=O)CCCCCCCCC(=O)OC
inactive: [1] | [2] | [3] | [4] | [5] | [6] | [7] | [8] | [9] | [10] | [11] | [19] | [12] | [18] | [14] | [15] | [20] | [17]

From PubChem BioAssay (Tox21)
